Mtb bLac sens = beta-lactam sensitization of Mtb H37Rv; M. tuberculosis H37Rv growth with meropenem, percent inhibition; inhibition, % at 25 µM; 0.27% of 330,000 active; AID 434955; call rule not given here;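 further: growth measured after seven days incubation then overnight dye step; 0% = bacteria only wells and 100% = bacteria with antibiotic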
RecA intein inh = inhibitors of M. tuberculosis RecA intein splicing; P9WHJ3; cell-free RecA intein splicing, fluorescence; inhibition, % (test concentration not listed); 0.75% of 290,000 active; AID 2221; in the data active means inhibition above about 30%;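 further: 0% = vehicle wells and 100% = reference inhibitor control wells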
GDH-TPI counter-1 = GDH-TPI coupled enzyme inhibition counter-screen | inhibition, % at 4.8 µM | 1.2% of 360,000 active | GDH-TPI coupled enzyme counterscreen, NADH absorbance | AID 588335; in the data active means inhibition above about 30%;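 further: 0% = DMSO wells and 100% = wells lacking the enzyme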
Rv3671c inh = inhibits the M. tuberculosis serine protease Rv3671c | P9WHR9 | inhibition, % at 5.96 µM | 0.048% of 320,000 active; in the data active means inhibition above about 38%;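 further: extracellular domain of Rv3671c used as enzyme; 0% = enzyme with DMSO and 100% = no enzyme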
Target sequence (P9WHR9 whole entry, looked up, the tested form may be a part): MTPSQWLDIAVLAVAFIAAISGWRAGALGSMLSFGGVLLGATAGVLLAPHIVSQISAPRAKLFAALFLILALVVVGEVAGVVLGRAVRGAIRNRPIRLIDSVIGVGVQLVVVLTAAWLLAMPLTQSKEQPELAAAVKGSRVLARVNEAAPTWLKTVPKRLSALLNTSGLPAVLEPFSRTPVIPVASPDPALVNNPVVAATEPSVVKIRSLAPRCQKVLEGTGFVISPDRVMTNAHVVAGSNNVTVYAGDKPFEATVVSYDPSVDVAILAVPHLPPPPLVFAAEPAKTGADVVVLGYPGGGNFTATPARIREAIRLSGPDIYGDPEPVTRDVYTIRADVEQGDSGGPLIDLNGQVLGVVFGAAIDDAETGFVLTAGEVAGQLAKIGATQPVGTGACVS
UGM FP inh = inhibitors of M. tuberculosis UDP-galactopyranose mutase | 0.06% of 320,000 active | AID 504406 | inhibition, % at 10 µM | purified UGM, fluorescence polarization probe displacement; in the data active means inhibition above about 10%, passing the limit was not always enough
FBA Mtb inh = inhibits M. tuberculosis FBA enzyme; P9WQA3; purified M. tuberculosis FBA, fluorescence read-out; inhibition, % at 1 µM; 2.3% of 360,000 active;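 further: 0% = vehicle and 100% = reference inhibitor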
Mtb FBA confirm = Mtb FBA inhibition, confirmed; AID 651616; shares compounds with FBA Mtb inh; inhibition, % at 1 µM; 78% of 5,600 active; purified M. tuberculosis FBA, fluorescence read-out;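 further: 0% = vehicle wells and 100% = reference inhibitor wells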
GDH-TPI counter-2 = inhibits GDH-TPI coupling enzymes, flagging Mtb FBA hits | shares compounds with FBA Mtb inh | GDH-TPI coupled enzyme counterscreen, fluorescence | inhibition, % at 1 µM | 81% of 5,600 active | AID 652141; in the data active means inhibition above about 10%
GDH-TPI DR = inhibits GDH-TPI coupling enzymes in dose response | GDH-TPI coupled enzyme assay, fluorescence, artifact counterscreen | shares compounds with FBA Mtb inh | AID 652145 | 79% of 170 active | IC50, µM; call rule not given here
The depositor's hits bear a star; ? = inconclusive; · = no result shown; + = active, no number. Most compounds without a hit are left out; they make up all but 4% or so of the library. Unless noted, no stated cut-off is given here; in the data, active means inhibition above about 27%; inactive means the rest.

SMILES | Mtb bLac sens | RecA intein inh | GDH-TPI counter-1 | Rv3671c inh | UGM FP inh | FBA Mtb inh | Mtb FBA confirm | GDH-TPI counter-2 | others
COCCCN1C(=O)C(CC(=O)NC2CCCCC2)CC(C(=O)N(C)C)=C1C (centres undefined) | · | · | -1 | · | · | 0 | · | ·
CCCCn1c(N)c(N(CCOC)C(=O)CN(C)S(=O)(=O)c2ccc(C)cc2)c(=O)[nH]c1=O | -5 | -3 | 1 | 9 | 0 | 4 | · | ·
O=C(NNC(=O)c1ccc2ccccc2c1O)Nc1ccc(F)cc1 | -13 | -3 | 9 | -3 | 1 | 37* | + | 174*
COc1cc(OC)cc(-c2c(C#Cc3ccsc3)c3cc(-c4cc(F)cc(F)c4)ccc3n2C)c1 | 2 | · | 8 | -6 | 0 | 0 | · | ·
COCc1cc(=O)n2[nH]cc(-c3ccsc3)c2n1 | 0 | -2 | 2 | -2 | -3 | 55* | 94* | 84*
COc1ccc(-c2nc(C#N)c(N3CCN(c4ccccc4)CC3)o2)cc1 | 0 | 1 | -2 | 9 | -5 | 1 | · | ·
CCc1c(C)c2ccc(OCC(=O)OC(C)C)c(C)c2oc1=O | ? | 1 | 4 | 0 | -2 | 11 | · | ·
CCC1(C)Cc2nc(Cl)c(C#N)cc2CO1 (centres undefined) | 0 | 0 | 1 | -7 | 2 | 3 | · | ·
COC(=O)C1=CN(Cc2cccs2)C=C(C(=O)OC)C1c1cccc(O)c1 | 4 | -203 | 2 | 2 | 0 | 85* | 94* | 82*
S=C(c1ccc(-c2cccc(Cl)c2)o1)N1CCOCC1 | 1 | 8 | 25 | -7 | 1 | -3 | · | ·
CC(OC(=O)CCNS(=O)(=O)c1ccc(Cl)cc1)C(=O)N(C)Cc1ccccc1 (centres undefined) | · | · | 4 | · | · | -1 | · | ·
CCOC(=O)C1CCCN(C(=O)c2cc3c(=O)n4ccccc4nc3s2)C1 (centres undefined) | -19 | -61 | 16 | -4 | 1 | 63* | 10 | -7
C=CCOCCn1[nH]c2ccccc2c1=O | -1 | · | 3 | 2 | 0 | 47* | 130* | 108*
COc1cc(-c2nc(-c3ccccc3)c(-c3cccs3)[nH]2)cc(OC)c1O | 10 | 0 | 21 | 10 | -2 | 24 | · | ·
Nc1cc(Cl)ccc1C(=O)OCC(=O)NCc1cccs1 | -6 | · | 2 | -5 | 3 | 56* | 31* | 21*
COc1cc2c(cc1NC(=S)Nc1cccc(C)c1)oc1ccccc12 | 77 | 2 | 31* | -6 | -1 | 87* | 12 | -4 | GDH-TPI DR=>10
COc1ccc(OC)c(N(CC(=O)NCC2CCCO2)S(=O)(=O)c2ccccc2)c1 (centres undefined) | 12 | -3 | 3 | -3 | -2 | 2 | · | ·
Cc1cccc(NC(=O)CNC(=O)COc2ccc(C(=O)c3ccc(F)cc3)cc2)c1C | 0 | -4 | 3 | -11 | 1 | 1 | · | ·
Cc1ccc2nc(-c3ccccc3)cc(C(=O)N3CCN(S(=O)(=O)c4c(C)noc4C)CC3)c2c1 | 1 | · | 7 | -6 | 2 | 2 | · | ·
O=C(Nc1nnc([C@@H]2C[C@H](O)[C@@H](CO)O2)s1)c1c(F)cccc1F | · | · | 3 | · | · | -2 | · | ·
O=c1cc(C(F)(F)F)[nH]c2ccc(C(F)(F)F)cc12 | 0 | 1 | 5 | -5 | 1 | 35* | 65* | 50*
COc1ccccc1-c1nc2cc3ccccc3cc2nc1-c1ccccc1 | 93 | 9 | -6 | -5 | 3 | -7 | · | ·
CCOC(=O)c1nnc(-c2ccc(C)cc2)nc1Sc1ccccc1Cl | 52 | 22 | 13 | -7 | 2 | 6 | · | ·
CC(=O)NCCc1ccc(S(=O)(=O)Nc2ccc3c(c2)OCCO3)cc1 | -7 | -1 | 11 | -3 | 1 | 1 | · | ·
Cc1ccc(NC(=O)NNC(=O)CN2C(=O)COc3ccccc32)cc1 | -4 | 7 | -7 | 5 | 0 | -3 | · | ·
SMILES | Mtb bLac sens | RecA intein inh | GDH-TPI counter-1 | Rv3671c inh | UGM FP inh | FBA Mtb inh | Mtb FBA confirm | GDH-TPI counter-2 | others
CC(=O)Nc1ccc(S(=O)(=O)Nc2cccc(-c3nc4ccccc4o3)c2)cc1 | -4 | -3 | 4 | -37 | -1 | 55* | 58* | 53*
Cc1ccc(-c2nc3ncccc3o2)cc1NC(=O)C(C)C | -1 | 1 | 11 | 7 | 2 | 55* | 18 | 9
CCN1C(=O)[C@H]2[C@@H](c3ccc(OC)cc3)N[C@]3(CCCN(CC4CCCCC4)C3=O)[C@H]2C1=O | · | · | -4 | · | · | -5 | · | ·
COc1ccc(/C=C2\Oc3ccccc3C2=O)cc1 | -1 | · | 12 | -5 | -2 | 84* | 18 | 8 | GDH-TPI DR=1.6*
C[N+]1(CC(=O)OCCCc2ccccc2)CCCCC1 | -5 | 5 | -3 | 7 | -2 | 30* | 60* | 42*
CCOC(=O)c1oc2cccc(OCC(O)CNC(C)C)c2c1C (centres undefined) | -17 | 2 | 8 | 1 | -1 | 91* | 11 | -4 | GDH-TPI DR=1.5*
COc1ccc(-c2nc3ccc(C)cn3c2NCc2ccc3c(c2)OCO3)cc1 | 5 | -9 | 6 | 0 | -1 | 9 | · | ·
Cn1c(-c2ccccc2)cc2ccccc21 | -4 | -3 | -6 | 3 | 0 | 9 | · | ·
COc1ccccc1-c1cc2c(c3c1ccn3C)C1CCC2O1 (centres undefined) | · | · | · | · | · | 73* | 127* | 104*
O=C(NCCc1ccc(Cl)cc1Cl)C1=CC=CN2CCS(=O)(=O)N=C12 | -3 | · | 8 | -3 | -1 | 27* | 178* | 129*
Cc1ccc(-c2nc3cc(NS(=O)(=O)c4ccc(C)cc4)ccc3o2)cc1 | 88 | -4 | 14 | -92 | 0 | 33* | 45* | 28*
COc1ccc(OC)c(/C=N/Nc2nc(C)cc(=O)[nH]2)c1 | 1 | -4 | 22 | -1 | 1 | 49* | 194* | 173*
COc1cc2c3nnc(-c4ccccc4)c-3cn(Cc3ccc(F)cc3)c2cc1OC | 62 | -124 | 13 | -4 | 5 | 32* | 127* | 94*
O=C(COc1ccc(S(=O)(=O)N2CCOCC2)cc1Cl)NCc1ccc2c(c1)OCO2 | · | · | 1 | · | · | 0 | · | ·
Fc1ccc(C2=NN(c3ccccc3)C(c3ccco3)C2)cc1 (centres undefined) | -1 | -2 | 2 | 12 | -4 | 48* | 60* | 48*
CCOC(=O)Nc1nnc(-c2ccc(OC)c(OC)c2)s1 | 23 | 2 | 12 | 5 | 0 | 62* | 72* | 58*
Cc1cccc(NC(=S)Nc2cccc(C)n2)n1 | 4 | 2 | 12 | -12 | 0 | 91* | 9 | -3
N#Cc1c(C(F)(F)F)cc(-c2cccs2)nc1SC(C(=O)O)c1ccccc1 (centres undefined) | -1 | -2 | 10 | -3 | -1 | 10 | · | ·
Cc1ccc2nc(-c3ccc(-c4cccc(Cl)c4)cc3)c(NCc3ccccc3)n2c1 | -12 | -8 | 36* | 0 | 2 | 29* | 12 | 9 | GDH-TPI DR=1.5*

Compound activity as filed in PubChem.
